# Exocytosis inh: LAMP-1 surface exposure blockers, TALL-104 cells – cell-based, flow cytometry, MLPCN library, primary screen. TALL-104 LAMP-1 surface exposure; cells stimulated with thapsigargin and PMA. 0.66% of 360,000 active. AID 651702, 2012. inhibition, % at 10 µM;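 active = inhibition above about 55%, limit read from the data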
# ABHD5-PLIN5 inh: ABHD5-PLIN5 interaction inhibitors, primary screen, cell lysate, split luciferase complementation, luminescence. Perilipin-5 (Homo sapiens) + 1-acylglycerol-3-phosphate O-acyltransferase ABHD5 (Homo …. Split G. princeps luciferase complementation, 4 h. inhibition, % at 4 µM. 0.78% of 360,000 active. AID 602281, 2012;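 active = inhibition above the mean inhibition across every tested compound plus 3 SD, cut at about 22% in these data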;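 also: 0% = DMSO only wells and the 100% control is not disclosed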
# Target sequence (Q00G26 whole entry, looked up): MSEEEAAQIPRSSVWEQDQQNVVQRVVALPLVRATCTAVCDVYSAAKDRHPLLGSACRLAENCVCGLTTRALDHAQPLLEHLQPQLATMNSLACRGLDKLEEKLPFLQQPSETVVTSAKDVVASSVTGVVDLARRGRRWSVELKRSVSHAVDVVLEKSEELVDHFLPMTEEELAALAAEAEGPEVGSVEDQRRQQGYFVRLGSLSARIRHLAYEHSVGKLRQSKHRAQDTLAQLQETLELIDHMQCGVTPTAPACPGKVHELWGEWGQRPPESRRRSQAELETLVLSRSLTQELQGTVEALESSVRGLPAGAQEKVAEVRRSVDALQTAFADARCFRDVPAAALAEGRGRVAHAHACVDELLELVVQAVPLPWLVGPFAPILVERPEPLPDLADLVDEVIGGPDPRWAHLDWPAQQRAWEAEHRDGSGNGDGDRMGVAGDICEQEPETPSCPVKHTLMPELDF
# Target sequence (Q8WTS1 whole entry, looked up): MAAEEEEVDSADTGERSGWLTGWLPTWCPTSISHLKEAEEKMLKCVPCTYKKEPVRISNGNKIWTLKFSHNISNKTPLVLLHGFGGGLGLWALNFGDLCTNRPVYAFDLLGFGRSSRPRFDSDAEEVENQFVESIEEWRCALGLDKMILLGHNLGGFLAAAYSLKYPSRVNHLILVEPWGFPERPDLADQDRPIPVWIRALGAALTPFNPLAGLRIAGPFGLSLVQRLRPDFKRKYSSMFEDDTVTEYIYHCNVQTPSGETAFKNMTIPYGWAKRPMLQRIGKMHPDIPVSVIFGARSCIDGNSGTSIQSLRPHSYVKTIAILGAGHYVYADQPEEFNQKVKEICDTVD
# NOD2 RIPK2 PPI: NOD2-RIPK2 binding disruptors in cells, primary screen, fluorescence, CHO cells, BLA complementation | CCF4 ratio | inhibition, % at 4.98 µM | 0.38% of 360,000 active | Receptor-interacting serine/threonine-protein kinase 2 (Homo sapiens), O43353; in the data active = inhibition above about 21%;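 also: 0% = vehicle only and 100% = reference blocker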
# Beta2AR agonist: beta2AR agonists driving receptor internalization, primary screen, cell-based, FAP fluorogen, flow cytometry. 0.43% of 340,000 active. response, % (no concentration beside the values). Am2.2-beta2AR cells;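 active = response above a set limit, near 3 SD of response in nonfluorescent compounds, cut at about 42% in these data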
# TLR4-MyD88 BLA: inhibitors of TLR4-MyD88 association in cells, primary screen, cell-based, HeLa CL3-4, BLA complementation, FRET ratio; Toll-like receptor 4 (Homo sapiens) + Myeloid differentiation primary response protein …; HeLa CL3-4 TLR4/MyD88 BLA complementation; inhibition, % at 8.4 µM; 0.18% of 200,000 active; AID 861, 2007; in the data active = inhibition above about 25%;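 also: 0% = vehicle and 100% = reference inhibitor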
# TLR9-MyD88 block: inhibitors of TLR9-MyD88 association in cells, primary screen, cell-based, CHO, BLA complementation, fluorescence; Toll-like receptor 9 (Homo sapiens) + Myeloid differentiation primary response protein …; CCF4 FRET ratio; inhibition, % at 4.98 µM; 0.21% of 340,000 active;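 active = inhibition above the mean over all tested compounds plus 3 SD, cut at about 21% in these data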;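 also: 0% = DMSO only wells and 100% = clavulanate BLA inhibitor control wells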
# TLR9-MyD88 cf: TLR9-MyD88 association inhibitors, retest, confirmation, cell-based, CHO, BLA complementation, fluorescence, triplicate; AID 540250, 2011; inhibition, % at 4.98 µM; 51% of 680 active; shares compounds with TLR9-MyD88 block; CCF4 FRET ratio;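 active = mean inhibition across three repeats above about 21% taken from the earlier screen, limit read from the data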;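 also: blue over green emission ratio reports constitutive TLR9 MyD88 association via BLA complementation; 0% = DMSO vehicle wells and 100% = clavulanate BLA inhibitor wells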
# BLA counter: beta-lactamase reporter inhibitors in CHO cells, artefact control for TLR9-MyD88 binding inhibitor project, cell-based, fluorescence. CHO-BLA cells, CCF4 FRET ratio, BLA reporter. inhibition, % at 4.98 µM. shares compounds with TLR9-MyD88 block. 7% of 680 active;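 active = mean inhibition above a 50% cutoff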;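 also: counterscreen of TLR9-MyD88 hits on CMV-driven BLA in CHO-K1 cells; 0% = DMSO alone and 100% = clavulanate blocking BLA; higher means less blue over green ratio so more BLA blockade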
# TLR9 CHO tox: CHO cell viability loss – luminescence, single concentration, cytotoxicity control for TLR9-MyD88 binding inhibitor project; TLR9-MyD88 CHO cells cytotoxicity; 39% of 680 active; AID 588336, 2011; inhibition, % at 4.98 µM; shares compounds with TLR9-MyD88 block; in the data active = inhibition above about 11%
# * marks the source's active call; other numbers are inactive results; / = not tested or not shown. An excerpt weighted towards active compounds, which were near 2% of everything screened.
SMILES,Exocytosis inh,ABHD5-PLIN5 inh,NOD2 RIPK2 PPI,Beta2AR agonist,TLR4-MyD88 BLA,TLR9-MyD88 block,TLR9-MyD88 cf,BLA counter,TLR9 CHO tox
Cc1c(Cl)c([N+](=O)[O-])nn1CCCC(=O)Nc1sc2c(c1C#N)CCC2,3,0,-10,4,2,23*,-5,-1,-3
NNC(=O)c1oc2nc(-c3cccs3)cc(-c3ccco3)c2c1N,16,-14,4,-34,/,22*,12,14,-2
CC(=O)Nc1ccc(NC(=O)Cc2ccc(S(=O)(=O)N3CCCCC3)cc2)cc1,-7,-8,-4,3,/,-1,/,/,/
COC1C=CC=C(C)C(=O)NC2=CC(=O)C(N)=C(CC(C)CC(OC)C(O)C(C)C=C(C)C1OC(N)=O)C2=O (configuration not stated),-9,-12,13,-4,/,24*,2,-4,85*
O=C(NCc1ccco1)c1cccc2c1C(=O)c1ccc(N3CCC(Cc4ccccc4)CC3)cc1S2(=O)=O,-1,-6,32*,-26,/,27*,37*,39,6
O=c1c2cc(C(F)(F)F)ccc2sn1-c1ccccc1,31,-16,-3,/,/,23*,26*,-5,58*
CCOc1cc(C2NN=C(c3ccc(C)cc3)S2)ccc1O (configuration not stated),5,-4,15,-4,6,21*,11,10,10
CCOc1ccc(OCC(O)CNC2CCN(Cc3ccccc3)CC2)cc1 (configuration not stated),3,4,2,10,5,4,/,/,/
O=C(NCc1cccc(C(F)(F)F)c1)c1cccc2c1C(=O)c1ccc(N3CCC(Cc4ccccc4)CC3)cc1S2(=O)=O,-8,-10,20,-42,/,31*,45*,47,8
COc1cc(/C=C/C(=O)O)cc(S(=O)(=O)NCc2ccc3c(c2)OCO3)c1OC,0,2,-7,2,1,21*,3,0,-5
Clc1ccc(/C=N/NC2=Nc3cccc4cccc2c34)cc1,-1,3,11,2,5,29*,14,12,7
CCN(Cc1ccccc1)c1cc2c(c3c1ccn3C)C1CCC2C1 (configuration not stated),2,-19,-10,/,/,/,/,/,/
O=C(Nc1ccccn1)c1cc(-c2ccc(Cl)s2)nc2ccccc12,3,-2,0,-3,/,-9,/,/,/
Cc1ccc(CNC(=O)c2ccc(NC(=O)C3=CSCCO3)cc2)cc1,-5,6,2,4,/,-17,/,/,/
COc1cccc(C2C=C(c3ccc(Br)s3)Nc3ncnn32)c1OC (configuration not stated),-3,-3,31*,1,21,27*,5,5,2
CS(=O)(=O)c1sc2nc(-c3cccs3)cc(-c3ccccc3)c2c1N,3,-6,3,43*,15,25*,19,17,4
O=C(C[C@H]1CC[C@@H]2[C@H](COC[C@H](O)CN2C(=O)c2cnccn2)O1)NCc1ccc(Cl)cc1,-4,-7,-5,/,/,/,/,/,/
CC(=O)c1c(C)[nH]c(C(=O)COC(=O)COc2ccccc2F)c1C,-5,-6,2,-1,/,8,/,/,/
N#Cc1ccc2c(=O)n(-c3ccccc3)sc2c1,48,-16,0,/,/,39*,18,-3,96*
CC(C)N(CCC(=O)c1ccc2ccccc2c1)Cc1ccccc1,32,20,6,-3,/,21*,-3,-1,49*
COc1ccc(OC)c(C2/C(=C(/O)c3ccccc3)C(=O)C(=O)N2Cc2ccco2)c1 (configuration not stated),-1,5,-6,0,-10,-1,/,/,/
CCOC(=O)C1CCN(Cc2ccc(OCc3ccccc3)c(OC)c2)CC1,4,-1,5,-2,/,5,/,/,/
Cc1ccc(S(=O)(=O)/N=C2/NC(=O)/C(=C/c3cc([N+](=O)[O-])ccc3O)S2)cc1,-18,8,18,0,/,27*,10,15,-2
O=C(NCc1ccco1)c1cccc2c1C(=O)c1ccc(/C=C/c3ccccc3)cc1S2(=O)=O,9,18,5,3,/,30*,47*,52*,12*
CC1CCN(c2ccc3c(c2)S(=O)(=O)c2ccccc2C3=O)CC1,-6,-14,19,5,/,32*,22*,24,5
SMILES,Exocytosis inh,ABHD5-PLIN5 inh,NOD2 RIPK2 PPI,Beta2AR agonist,TLR4-MyD88 BLA,TLR9-MyD88 block,TLR9-MyD88 cf,BLA counter,TLR9 CHO tox
O=C1CC2(CCCC2)C(=O)N1CN1CCN(S(=O)(=O)c2cc(F)ccc2F)CC1,-6,7,4,/,/,2,/,/,/
CC(C)COC(=O)N1CCCCC1c1cc(C(=O)NCc2ccc(F)cc2)no1 (configuration not stated),-2,-2,-1,/,/,/,/,/,/
COc1ccc(C)cc1NC(=O)NC1CC(=O)N(c2ccc3c(c2)OCCO3)C1 (configuration not stated),6,0,-12,/,/,1,/,/,/
NC(=O)C1CCN(c2ccc3c(c2)S(=O)(=O)c2ccccc2C3=O)CC1,-8,-5,1,-2,/,23*,6,5,0
Cc1ccc(S(=O)(=O)N2C3CCCCC3O[C@H]2CC(=O)OCc2ccccc2)cc1 (some centres not stated),-12,-11,-8,/,/,/,/,/,/
COc1ccccc1NS(=O)(=O)NC(=O)c1c(C)[nH]c2ccccc12,0,-6,-6,0,/,21*,-2,-4,3
Cc1nc2c(OCc3cc(Cl)cc(Cl)c3)cccn2c1N(C)C(=O)CCC1CCCC1,-17,1,-5,/,/,/,/,/,/
CC(=O)Nc1cc([N+](=O)[O-])ccc1N1CCOCC1,0,-1,-1,-6,14,4,/,/,/

# Screening results: PubChem BioAssay, several laboratories
